Screening data: PubChem BioAssay, National Center for Advancing Translational Sciences (NCATS)
Most compounds without a hit are left out; they make up all but 10% or so of the library.
HP1b chromo inh: HTS for Inhibitors of HP1-beta Chromodomain Interactions with Methylated Histone Tails; AlphaScreen HP1-beta / biotin-H3K9me3 peptide binding; Potency, µM (top dose mostly 114 µM), most hits filed as inhibitors; 0.56% of 390,000 active; further: nearly all actives have a fitted effect of over 70% in size
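AlphaScreen: HP1-beta (50 nM) preformed 30 min with biotin-H3(1-18)K9me3 peptide (50 nM) in PBS pH 7.4, 0.01% Tween-20. Compound added for 30 min at RT, then streptavidin donor/nickel chelate acceptor beads (10 ug/mL) for 30 min.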
CtBP-E1A inh: qHTS Assay for Inhibitors of the CtBP/E1A Interaction. 0.49% of 340,000 active. AlphaScreen GST-E1A/His-CtBP binding, 1536-well; active compounds read low. activity change, % (test concentration not listed); in the data active means activity change below about -65%; inconclusive means mostly about -30% to -63%
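Protein mix (5X: 125 nM each GST-E1A, His-CtBP) was incubated with pinned compound 2 h at 37 deg C in dark, in 50 mM Tris pH 8.0 buffer with 300 mM NaCl. Glutathione donor and nickel acceptor beads followed; AlphaScreen signal read after 1 h.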
BAZ2B inh: qHTS Assay for Inhibitors of BAZ2B; Bromodomain adjacent to zinc finger domain protein 2B (Homo sapiens), Q9UIF8; AlphaScreen BAZ2B-H3K14Ac peptide displacement; Potency, µM (titrated, usually from 114 µM), usual class: inhibitors; 4.4% of 360,000 active; AID 504333, 2011; further: nearly all actives have a fitted effect of over 60% in size
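Protein-peptide AlphaScreen: BAZ2B 50 nM, b-H3K14Ac 50 nM, 1x PBS pH 7.4 + 0.01% Tween-20. Preincubation 30 min RT; cpd 30 min RT (top 110 uM); beads 20 min RT, light-protected.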
G9a block: qHTS Assay for Inhibitors of Histone Lysine Methyltransferase G9a; Histone-lysine N-methyltransferase EHMT2 (Homo sapiens), Q96KQ7; G9a H3K9 monomethylation, AlphaScreen, 2 h; 8.8% of 350,000 active; Potency, µM (highest dose often 102 µM), actives largely listed as inhibitors; further: nearly all actives have a fitted effect of over 75% in size
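Signal arises when biotinylated H3K9 peptide, once monomethylated, bridges streptavidin donor and antibody-captured acceptor beads. Enzyme at 20 nM was preincubated 15 min with test compounds; peptide 500 nM and SAM 20 uM then reacted for 2 h.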
JMJD2A Tudor inh: qHTS Assay for Inhibitors of JMJD2A-Tudor Domain. Lysine-specific demethylase 4A (Homo sapiens), O75164. AlphaScreen JMJD2A-Tudor / H3K4me3 peptide binding. Potency, µM (highest dose often 114 µM), usual class: inhibitors. 4.4% of 390,000 active; further: nearly all actives have a fitted effect of over 50% in size
Six1-Eya2 blk: qHTS Assay for Inhibitors of the Six1/Eya2 Interaction | AlphaScreen GST-Six1/His-Eya2 binding, biochemical; active compounds read low | AID 651725, 2012 | Homeobox protein SIX1 (Homo sapiens) + Protein phosphatase EYA2 (Homo sapiens), … | activity change, % (no concentration beside the values) | 0.56% of 360,000 active; in the data active means activity change below about -65%; inconclusive means mostly about -30% to -63%
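GST-Six1 + His-Eya2 (5X stock: 250/500 nM); Tris pH 8.0, 300 mM NaCl, 0.05% BSA, 0.02% Tween 20; GSH donor/Ni acceptor beads; 1 h 37 °C dark; AlphaScreen readout.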
A number is an active result; i = inactive; ? = inconclusive; nt = no result shown; [ ] = another dose, or the depositor's remark. Unless noted, the call rests on the fitted dose curve; in most records, active means well fitted inhibition curve with a large enough effect; inconclusive means small, poorly fitted or top-dose-only effect; inactive means no such curve, though single readings can be large or run the other way.

SMILES | HP1b chromo inh | CtBP-E1A inh | BAZ2B inh | G9a block | JMJD2A Tudor inh | Six1-Eya2 blk
Cc1ccn2cc(CNS(=O)(=O)c3ccc4ccccc4c3)nc2c1 | i | i | i | 71µM | i | i
CCOC(=O)N1CCC(=NNc2nc(C)cc(=O)[nH]2)CC1 | i | i | i | 39.8µM | i | i
COc1cc(C)c(NC(=O)COc2ccc3c(c2)CCC3)cc1OC | i | i | i | i[12.7 µM] | i | i
CCN(CC)c1nc2ccccc2[nH]1 | i | i | i | i | i | i
COc1ccc(C(=O)N2CCN(C(=O)c3cc(OC)c(OC)c(OC)c3)CC2)cc1 | i | i | i | i | i | i
Cc1nnc(SCC(=O)NNC(=O)c2ccccc2)n1N | i | i | i | i[12.7 µM] | i | i
CN(C)CCCN(C(=O)c1ccc2c(c1)CCCC2)c1nc2ccc(Cl)cc2s1 | i | ? | ? | ? | 40µM | i
Cc1sc2nc(C3CC3)nc(N3CCN(C(=O)c4ccc(F)cc4)CC3)c2c1C | i | i | ? | 45µM | i | i
CC(N=C1NS(=O)(=O)c2ccccc21)C(=O)OCC(=O)N(C)C1CCS(=O)(=O)C1 (stereo unspecified) | i | i | i | i[12.7 µM] | i | i
CCOc1ccccc1NC(=O)CN1C(=O)COc2ccc(S(=O)(=O)NC3CCCC3)cc21 | i | nt | i | i | i | nt
Cc1noc(C)c1S(=O)(=O)NCCc1csc2nc(-c3ccc(F)cc3)nn12 | i | nt | i | i | ? | nt
CN1C(=O)/C(=C/c2ccc(C(=O)Nc3ccc(O)cc3C(=O)O)cc2)SC1=S | 45µM | nt | 22µM | i[0.0925 µM] | 45µM | i
CCN(CC)c1ccc(NC(=O)CN2C(=O)CC(C)(C)S(=O)(=O)c3ccccc32)c(C)c1 | i | i | i | 8.9µM | i | i
O=[N+]([O-])c1ccc(/C=[N+](\[O-])[C@@H]2CCCC[C@@H]2/[N+]([O-])=C/c2ccc([N+](=O)[O-])o2)o1 | i | i | 2.5µM | 50µM | i | i
Fc1cccc(/C=N/NC(=S)Nc2ccccc2Cl)c1 | i | i | i | i | i | i
CC(C)(CS)C(=O)N1CCC[C@H]1C(=O)O | nt | nt | nt | 4.5µM | nt | nt
O=C(CCCn1c(=S)[nH]c2ccsc2c1=O)NCCc1ccccc1 | i | nt | i | 10µM | i | i
CN(C)S(=O)(=O)c1cc(NC(=O)CN2CCN(c3ccccc3)CC2)ccc1Cl | i | i | i | i | i | i
O=C(CN1C(=O)NC2NC(=O)NC21)N/N=C/c1ccccc1O (stereo unspecified) | i | -90 | ? | i | i | -91
Cc1cc(N2CCOCC2)nc2ccc(NC(=S)N3CCN(c4ccccc4)CC3)cc12 | i | i | nt | ? | i | i
CCCn1nc([N+](=O)[O-])c(C(C#N)c2nc3ccccc3s2)c(Cl)c1=O (stereo unspecified) | 11.2µM | i | 10µM | 7.08µM | 15.8µM | i
Cc1cccc(NC(=O)C2CCN(C(=O)c3ccc(F)cc3)CC2)n1 | i | i | i | i | i | i
Cc1ccccc1S(=O)Cc1ccc(C(=O)N2CCN(C(=O)c3ccco3)CC2)o1 (stereo unspecified) | i | i | i | i | i | i
CCC(=O)NCc1ccc2[nH]c(C)cc2c1 | i | i | i | 35.5µM | i | i
CCc1ccc(NC(=O)CN2C(=O)CC(c3ccccc3)Sc3ccccc32)cc1 (stereo unspecified) | i | nt | i | i | i | nt
SMILES | HP1b chromo inh | CtBP-E1A inh | BAZ2B inh | G9a block | JMJD2A Tudor inh | Six1-Eya2 blk
COC(=O)c1ccccc1NC(=O)NCCc1ccc(OC)c(OC)c1 | i | i | i | i | i | i
CCCCc1nnc(NC(=O)c2nc3nccc(C)n3n2)s1 | i | i | nt | ? | i | i
O=[N+]([O-])C1=CC=C2C(=NC3(CCCCC3)N2O)C1=NCCO | i | i | 50µM | ? | i | i
Cc1ccccc1NC(=O)Cn1nc(-c2ccccc2)nc(Cc2ccccc2)c1=O | i | nt | i | i | i | nt
COC(=O)C1=C(C)N(c2ccc(C)cc2)/C(=C/c2cccs2)C1=O | i | i | i | i | i | i
COc1ccc(S(=O)(=O)N(C(=O)c2ccncc2)c2ccc3oc4c(c3c2)CCCC4)cc1 | i | i | i | i | i | i
O=S1(=O)c2ccccc2N=NN1Cc1ccc(Cl)cc1 | i | i | ? | 0.631µM | 79.4µM | i
C/C(=N\Nc1ccc(C(=O)O)cc1)c1ccc(Br)cc1 | ? | nt | 50µM | nt | 71µM | i
Cc1cc(C(F)(F)F)nn1Cc1n[nH]c(=S)n1Cc1ccccc1 | i | i | i | 1.78µM | ? | i
COCCn1c(SCC(=O)Nc2ccc3c(c2)OCCO3)nnc1C(C)C | i | i | i | i | i | i
COc1ccc(C2=CC3=C(Br)C(=O)C(C)(OC(=O)C4CCCC4)C(=O)C3=CO2)cc1 (stereo unspecified) | ? | i | 79µM | i[12.7 µM] | 50µM | i
CCc1cc(SC#N)cc(C)c1NC(=O)CCl | i | i | i | 40µM | i | i
CSc1ccc(C(=O)C2CCCN(Cc3cccn3-c3cccnc3)C2)cc1 (stereo unspecified) | ? | i | ? | ? | 44.7µM | ?
CCOC(=O)c1ccc2c(c1)nc(COc1ccc(OC)cc1)n2CC | i | i | i | i | i | i
Cc1ccc(NC(=O)CSc2nccn2Cc2ccco2)cc1Cl | i | nt | ? | i | ? | nt
COC(=O)c1ccc2nc(NC(=O)CN3C(=O)CCC3=O)sc2c1 | i | i | 56µM | i[2.33 µM] | i[11.4 µM] | i
Cc1ccc(C(=O)Nc2cc3c(cc2N2CCCCC2)n(C)c(=O)n3C)cc1 | i | i | i | i | i | i
Cc1ccc(NC(=O)CCN2CCC(C)CC2)cc1 | i | i | ? | nt | i | i
COc1cc2c(=O)n(CCCN3CCOCC3)c(=S)[nH]c2c(OC)c1OC | i | i | i | 13µM | 32µM | i
COc1ccc(C(=O)CCC(=O)Nc2ccc(C)c(Cl)c2)cc1 | i | nt | i | i | i | nt
COc1cccc(OCCn2cccc2/C=C2/C(=N)N3OC(C)=CC3=NC2=O)c1 | i | i | ? | 18µM | i | i
Cc1cccc(C(=O)N2CCCCCC2)c1 | i | i | i | i | i | i
Cc1cccc(C)c1NC(=O)C(CCc1ccccc1)N1CCC(c2ccccc2)CC1 (stereo unspecified) | nt | i | nt | nt | nt | i
NC(=O)c1nsc(C(=O)N(c2ccccc2)C(C(=O)NCC2CCCO2)c2cccs2)c1N (stereo unspecified) | i | nt | i | i | i | i
Cc1ccc(NC(=O)Cn2c(O)c(N=NC(N)=O)c3ccccc32)cc1 | i | i | i | i | i | i
